In PubChem BioAssay AID436 (Emory University Molecular Libraries Screening Center, 2006):
The whole screen tested about 72,000 compounds, of which about 350 (0.49%) were called active.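 The calls were made as follows: active = activity remaining at or below 50% of control, provided the compound also passes the data quality filters; inactive = the rest, including low values that fail the filters.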 Many of the other results were omitted from the sample, so actives are more common in it than they were.

The molecules below were run against Ubiquitin carboxyl-terminal hydrolase BAP1 (Homo sapiens) (UniProt Q92560) (assay: inhibitors of BAP1 deubiquitinase, primary screen, biochemical, Ub-AMC fluorescence, kinetic (AID 436;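 also: 100% = DMSO wells rate and 0% = substrate alone blank rate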)). Details: recombinant BAP1, Ub-AMC hydrolysis fluorescence kinetic; at 20 µM; active compounds read low.
Sequence of Ubiquitin carboxyl-terminal hydrolase BAP1 (Homo sapiens) (Q92560 whole entry, looked up): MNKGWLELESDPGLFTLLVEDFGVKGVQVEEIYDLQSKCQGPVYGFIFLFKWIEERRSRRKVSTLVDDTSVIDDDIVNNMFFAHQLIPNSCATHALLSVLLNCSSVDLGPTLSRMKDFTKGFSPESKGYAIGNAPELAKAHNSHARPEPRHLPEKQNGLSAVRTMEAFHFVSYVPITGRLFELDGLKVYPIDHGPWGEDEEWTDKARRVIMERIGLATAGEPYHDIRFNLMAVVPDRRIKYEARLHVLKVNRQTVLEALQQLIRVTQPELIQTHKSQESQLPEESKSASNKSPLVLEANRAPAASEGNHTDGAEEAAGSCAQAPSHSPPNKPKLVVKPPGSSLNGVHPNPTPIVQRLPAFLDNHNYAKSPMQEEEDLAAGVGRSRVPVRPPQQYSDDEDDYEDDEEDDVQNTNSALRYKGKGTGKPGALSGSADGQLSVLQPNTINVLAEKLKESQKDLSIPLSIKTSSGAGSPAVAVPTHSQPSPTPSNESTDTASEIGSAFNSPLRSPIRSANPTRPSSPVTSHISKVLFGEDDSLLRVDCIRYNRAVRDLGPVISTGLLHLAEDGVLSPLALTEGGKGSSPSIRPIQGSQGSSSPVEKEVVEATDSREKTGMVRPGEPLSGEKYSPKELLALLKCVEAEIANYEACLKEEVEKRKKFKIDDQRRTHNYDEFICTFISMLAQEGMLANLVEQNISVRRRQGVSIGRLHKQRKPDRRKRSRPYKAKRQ
In the case of `COc1ccc(C2CC(c3c(-c4ccccc4)c4cc(Br)ccc4[nH]c3=O)=NN2C(=O)c2ccncc2)cc1` (stereo not drawn), the activity remaining (% of control) is reported as 97.8% (inactive). In the case of `COc1ccc(C(=O)Nc2cccc(C)n2)cc1[N+](=O)[O-]`, the activity remaining (% of control) is reported as 80.8% (inactive). With `CC(=O)NC12CC3CC(C1)CC(c1ccc([N+](=O)[O-])cc1)(C3)C2` the activity remaining (% of control) was 70.3% (inactive). For `C[n+]1ccccc1C=Cc1ccccc1`, the activity remaining (% of control) was 120% (inactive). With `COc1ccc(Cn2c(NCCO)nc3c2c(=O)n(C)c(=O)n3C)cc1` the activity remaining (% of control) was 103% (inactive). In the case of `CCC(c1nnnn1C1CCCC1)N(Cc1cccs1)Cc1cc2cccc(C)c2[nH]c1=O` (stereo not drawn), the activity remaining (% of control) is reported as 49.7% (active). `O=S(=O)(c1cccc(S(=O)(=O)N2CCC(n3nnc4ccccc43)CC2)c1)N1CCCCC1` was tested, and the activity remaining (% of control) was 42.6% (active). `FC(F)(F)c1nnc2sc(-c3ccco3)nn12` was tested, and the activity remaining (% of control) was 92.7% (inactive). For `N#Cc1c(/N=C/N2CCCC2)oc(-c2ccccc2)c1-c1ccccc1`, the activity remaining (% of control) was 41.5% (active). With `O=[N+]([O-])c1ccc(C=Nc2nc3c(s2)CCCC3)cc1` the activity remaining (% of control) was 113% (inactive). For `Cc1ccc(OCC(=O)Nc2ccc(C)c(Cl)c2)cc1C`, the activity remaining (% of control) was 81.6% (inactive). In the case of `Cc1ccc(C=Cc2ccncc2)cc1`, the activity remaining (% of control) is reported as 139% (inactive). In the case of `CCOc1ccc(Nc2cc(C)nc3ncnn23)cc1`, the activity remaining (% of control) is reported as 112% (inactive). For `COC(=O)C1=C(C)NC2=C(C(=O)CC(C)(C)C2)C1c1cccc(O)c1` (stereo not drawn), the activity remaining (% of control) was 58.1% (inactive). In the case of `CCOC(=O)C1C(=O)C=C(C=Cc2cccs2)CC1c1ccccc1` (stereo not drawn), the activity remaining (% of control) is reported as 107% (inactive). For `COc1ccccc1NS(=O)(=O)c1cc(C(=O)c2ccc(Br)cc2)ccc1C`, the activity remaining (% of control) was 78.7% (inactive). With `Cn1c(C(C)(O)C(O)(c2ccccc2)c2ccccc2)nc2ccccc21` (stereo not drawn) the activity remaining (% of control) was 90.5% (inactive). In the case of `COc1ccc(CCNC(=O)c2cccc([N+](=O)[O-])c2C)cc1`, the activity remaining (% of control) is reported as 86.2% (inactive). With `CCOc1ccccc1NC(=O)c1c(NC(=O)c2cccs2)sc2c1CCC(C)C2` (stereo not drawn) the activity remaining (% of control) was 92.6% (inactive). In the case of `COc1ccc(C(=O)Nc2nc3c(ccc4ccccc43)s2)c(OC)c1`, the activity remaining (% of control) is reported as 480% (inactive). In the case of `CCn1c(N2CCCC2)nc2c1c(=O)n(C)c(=O)n2C`, the activity remaining (% of control) is reported as 117% (inactive). For `CC(C)C(=O)N1c2ccccc2NC2=C(C(=O)CC(c3ccccc3)C2)C1c1ccc(F)cc1` (stereo not drawn), the activity remaining (% of control) was 63.6% (inactive). With `O=C(Oc1ccc2ccccc2c1Br)c1ccncc1` the activity remaining (% of control) was 56.6% (inactive). For `CC(C)(C)n1nnnc1C(c1cccs1)N(Cc1cccnc1)CC1CCCO1` (stereo not drawn), the activity remaining (% of control) was 80.9% (inactive). `CCc1ccc(OC(=O)c2cc3cc(Br)ccc3oc2=O)cc1` was tested, and the activity remaining (% of control) was 80.8% (inactive). For `O=C(Nc1ccc(-c2cn3ccccc3n2)cc1)c1ccc(Br)cc1`, the activity remaining (% of control) was 63.1% (inactive). In the case of `O=C(Nc1cccnc1)c1ccc(Cl)c([N+](=O)[O-])c1`, the activity remaining (% of control) is reported as 66% (inactive). For `CCOC(=O)c1sc(NC(=O)C(CC)Sc2nccn2C)nc1C` (stereo not drawn), the activity remaining (% of control) was 90.3% (inactive). `NC(=O)c1c(NC(=O)CCCCCN2C(=O)c3ccccc3C2=O)sc2c1CCC2` was tested, and the activity remaining (% of control) was 140% (inactive). For `O=C(Cc1cccc2ccccc12)Nc1ccccc1-c1nc2ccccc2s1`, the activity remaining (% of control) was 75.2% (inactive). `CC1=C(C(=O)OCc2ccccc2)C(c2ccccc2I)NC(=O)N1C` (stereo not drawn) was tested, and the activity remaining (% of control) was 104% (inactive). With `CCC(=O)OCC1OC(n2ccc(=O)[nH]c2=O)CC1OC(=O)CC` (stereo not drawn) the activity remaining (% of control) was 130% (inactive). In the case of `COc1ccc(-c2nc3cc(C)ccc3o2)cc1N=Cc1cccc(OC)c1O`, the activity remaining (% of control) is reported as 160% (inactive). For `Cc1cc(Br)ccc1N1C(=O)C2CCCCC2C1=O` (stereo not drawn), the activity remaining (% of control) was 93.8% (inactive). In the case of `CCCOC(=O)c1cccc(NC(=O)COc2cccc(Cl)c2)c1`, the activity remaining (% of control) is reported as 91.3% (inactive). For `COc1cc(C(=O)Nc2ccc(Cl)cc2[N+](=O)[O-])cc(OC)c1OC`, the activity remaining (% of control) was 87.7% (inactive). `Cc1ccc(S(=O)(=O)Nc2cccc(F)c2)cc1C(=O)O` was tested, and the activity remaining (% of control) was 98.5% (inactive). `COc1ccc(C(=O)Nc2ccc3oc(-c4ccc(C)cc4)nc3c2)cc1[N+](=O)[O-]` was tested, and the activity remaining (% of control) was 77% (inactive).
